In PubChem BioAssay one finds outcome, IC50 and fold change data, which are given here for 19 compounds.

Molecules are shown by their SMILES. “And” between values parts separate entries of the source, which are not always exact repeats. Equal entries are not always repeated. Results filed as inconclusive are left out. The source made the active and inactive calls.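 The calls were made as follows, unless noted: active = compounds whose cell count with miR-34 switched on is under 0.7 times the count with it off; inactive = the rest.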

By IC50 is commonly meant the concentration that gives 50% inhibition.

A short description of one experiment: SU-DIPG-XXV glioma cell viability, MIPE5.0 library, qHTS (AID 1347068; cut-off not given, nearly all actives have IC50 up to about 30 µM;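 as to IC50: cells exposed to compound for 48 hours before viability readout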).
Conditions: not given
As for `CCOc1cc(/C=C2/C(=O)N(c3ccccc3)N=C2C)cc(Cl)c1OCC(=O)OC`, the compound was classed as inactive.

Take `N#Cc1c(NC(=O)c2cccc3ccccc23)sc2c1CCCC2`: the IC50 was 0.235 µM (active).

`COc1c(OCCCN2CCOCC2)ccc2c3n(c(=NC(=O)c4cnc(N)nc4)nc12)CCN3`: the IC50 is 0.382 µM (active).

With `COc1cccc2cc(-c3nc(C4CCC(C(=O)O)CC4)n4ncnc(N)c34)[nH]c12` (centres undefined), the compound was classed as inactive.

Consider `COc1ccc2c(c1)CC[C@@H]1[C@@H]2CC[C@]2(C)[C@@H](NCCCCCCN3C(=O)C=CC3=O)CC[C@@H]12`, for which the compound was classed as inactive.

Take `CC(C)c1cc(C(C)C)c(CC(=O)NS(=O)(=O)Oc2c(C(C)C)cccc2C(C)C)c(C(C)C)c1`: the IC50 is 8.33 µM (active).

As for `CC1(C)CCC2=C(O1)c1ccccc1C(=O)C2=O`, the IC50 is 23.5 µM (active).

`Nc1nc(Nc2ccc(S(N)(=O)=O)cc2)nn1C(=O)c1c(F)cccc1F`: the IC50 is 10.5 µM (active).

As to `CC(=O)O/N=C1/C(c2c(O)[nH]c3cc(Br)ccc23)=Nc2ccccc21`, the IC50 is 9.34 µM (active).

Take `Cc1ccc(F)c(NC(=O)Nc2ccc(-c3cccc4[nH]nc(N)c34)cc2)c1`: the IC50 was 18.6 µM (active).

Turning to `Cc1ncc(-c2ccnc(Nc3ccc(S(C)(=O)=O)cc3)n2)n1C(C)C`, the IC50 is 2.95 µM (active).

For the compound `CC(N[C@H]1CCCC[C@@H]1NC(=O)c1ccc(Cl)cc1)c1cccc2ccccc12` (some centres undefined), the IC50 is 16.6 µM (active).

Regarding `C/C(O)=C(\C#N)C(=O)Nc1ccc(C(F)(F)F)cc1`, the compound was classed as inactive.

Regarding `N#CCNC(=O)c1ccc(-c2ccnc(Nc3ccc(N4CCOCC4)cc3)n2)cc1`, the IC50 is 18.6 µM (active).

Consider `COC(=O)c1ccc2c(C(=Nc3ccc(N(C)C(=O)CN4CCN(C)CC4)cc3)c3ccccc3)c(O)[nH]c2c1`, for which the IC50 is 3.32 µM (active).

Take `COc1cc2nccc(Oc3ccc(NC(=O)Nc4cc(C)on4)c(Cl)c3)c2cc1OC`: the IC50 is 9.34 µM (active).

The nature of another experiment: sensitizers of A549 cells to miR-34 induction, primary screen, imaging, A549 dox-inducible miR-34, nuclei and caspase counts (AID 1347080). Particulars: A549 miR-34 inducible, Hoechst nuclei count, 48 h; stronger effect = lower value; cell number ratio, induced over uninduced.
For `Cc1cc(Nc2cc(CN3CCOCC3)c3nc(C)c(Cc4ccc(Cl)cc4F)n3n2)n[nH]1`, the fold change was 1.46 (inactive).

`CC1(C)CNc2cc(NC(=O)c3cccnc3NCc3ccncc3)ccc21`: the fold change is 0.978 (inactive).

Turning to `O=C(Nc1ccccc1-c1cn2c(CN3CCNCC3)csc2n1)c1cnc2ccccc2n1`, the fold change was 0.907 (inactive).

`N#Cc1c(NC(=O)c2cccc3ccccc23)sc2c1CCCC2`: the fold change was 1.02 (inactive).

Take `COc1cccc2cc(-c3nc(C4CCC(C(=O)O)CC4)n4ncnc(N)c34)[nH]c12` (centres undefined): the fold change was 0.965 (inactive).

On to `COc1ccc2c(c1)CC[C@@H]1[C@@H]2CC[C@]2(C)[C@@H](NCCCCCCN3C(=O)C=CC3=O)CC[C@@H]12`, for which the fold change is 0.933 (inactive) and 0.926 (inactive).

Consider `CC(C)c1cc(C(C)C)c(CC(=O)NS(=O)(=O)Oc2c(C(C)C)cccc2C(C)C)c(C(C)C)c1`, for which the fold change was 0.956 (inactive).

Consider `CC1(C)CCC2=C(O1)c1ccccc1C(=O)C2=O`, for which the fold change was 1.06 (inactive) and 1.01 (inactive).

Turning to `Nc1nc(Nc2ccc(S(N)(=O)=O)cc2)nn1C(=O)c1c(F)cccc1F`, the fold change was 0.887 (inactive).

In the case of `Cc1ccc(F)c(NC(=O)Nc2ccc(-c3cccc4[nH]nc(N)c34)cc2)c1`, the fold change is 0.905 (inactive).

As to `Cc1ncc(-c2ccnc(Nc3ccc(S(C)(=O)=O)cc3)n2)n1C(C)C`, the fold change was 0.998 (inactive).

With `N#CCNC(=O)c1ccc(-c2ccnc(Nc3ccc(N4CCOCC4)cc3)n2)cc1`, the fold change was 0.941 (inactive).

For the compound `COC(=O)c1ccc2c(C(=Nc3ccc(N(C)C(=O)CN4CCN(C)CC4)cc3)c3ccccc3)c(O)[nH]c2c1`, the fold change is 0.909 (inactive).

For the compound `COc1cc2nccc(Oc3ccc(NC(=O)Nc4cc(C)on4)c(Cl)c3)c2cc1OC`, the fold change is 1.35 (inactive).

Staying with this experiment, now noted: A549 miR-34 inducible, Hoechst nuclei count, 48 h; measured here: relative caspase fold change +Dox/-Dox.
Turning to `Cc1cc(Nc2cc(CN3CCOCC3)c3nc(C)c(Cc4ccc(Cl)cc4F)n3n2)n[nH]1`, the fold change came out at 0.647.

Take `CC1(C)CNc2cc(NC(=O)c3cccnc3NCc3ccncc3)ccc21`: the fold change was 0.926.

Regarding `O=C(Nc1ccccc1-c1cn2c(CN3CCNCC3)csc2n1)c1cnc2ccccc2n1`, the fold change stood at 0.998.

Regarding `N#Cc1c(NC(=O)c2cccc3ccccc23)sc2c1CCCC2`, the fold change worked out at 0.427.

`COc1cccc2cc(-c3nc(C4CCC(C(=O)O)CC4)n4ncnc(N)c34)[nH]c12` (centres undefined): the fold change worked out at 0.637.

Regarding `COc1ccc2c(c1)CC[C@@H]1[C@@H]2CC[C@]2(C)[C@@H](NCCCCCCN3C(=O)C=CC3=O)CC[C@@H]12`, the fold change is 1.05 and 1.65.

For the compound `CC(C)c1cc(C(C)C)c(CC(=O)NS(=O)(=O)Oc2c(C(C)C)cccc2C(C)C)c(C(C)C)c1`, the fold change was 0.65.

In the case of `CC1(C)CCC2=C(O1)c1ccccc1C(=O)C2=O`, the fold change is 0.218 and 1.14 and 0.258.

Turning to `Nc1nc(Nc2ccc(S(N)(=O)=O)cc2)nn1C(=O)c1c(F)cccc1F`, the fold change was determined as 0.788.

Take `Cc1ccc(F)c(NC(=O)Nc2ccc(-c3cccc4[nH]nc(N)c34)cc2)c1`: the fold change was 0.989.

Take `Cc1ncc(-c2ccnc(Nc3ccc(S(C)(=O)=O)cc3)n2)n1C(C)C`: the fold change amounted to 1.12.

In the case of `N#CCNC(=O)c1ccc(-c2ccnc(Nc3ccc(N4CCOCC4)cc3)n2)cc1`, the fold change came out at 0.89.

As for `COC(=O)c1ccc2c(C(=Nc3ccc(N(C)C(=O)CN4CCN(C)CC4)cc3)c3ccccc3)c(O)[nH]c2c1`, the fold change worked out at 1.19.

As for `COc1cc2nccc(Oc3ccc(NC(=O)Nc4cc(C)on4)c(Cl)c3)c2cc1OC`, the fold change was 0.722.
